# PAFAH2 FP inh – PAFAH2 (human) inhibition; recombinant PAFAH2, FP-rhodamine activity probe, fluorescence polarization; Q99487; AID 492956; inhibition, % at 3.39 µM; 0.99% of 340,000 active;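 active = inhibition above the mean over all tested compounds plus 3 SD, cut at about 30% in these data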;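 also: inhibitors block probe labeling of enzyme so polarization drops; 0% = enzyme with DMSO and 100% = wells lacking PAFAH2 protein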
# pPAFAH inh – pPAFAH (human) enzyme inhibition. recombinant pPAFAH, FP-rhodamine probe fluorescence polarization. inhibition, % at 3.39 µM. 1.5% of 330,000 active. AID 463082;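 active = inhibition above the mean inhibition across the screen plus 3 SD, cut at about 25% in these data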;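 also: inhibitors block binding of the rhodamine activity-based probe so polarization drops; 0% = enzyme with DMSO and 100% = wells lacking pPAFAH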
# Target sequence (Q13093 whole entry, looked up): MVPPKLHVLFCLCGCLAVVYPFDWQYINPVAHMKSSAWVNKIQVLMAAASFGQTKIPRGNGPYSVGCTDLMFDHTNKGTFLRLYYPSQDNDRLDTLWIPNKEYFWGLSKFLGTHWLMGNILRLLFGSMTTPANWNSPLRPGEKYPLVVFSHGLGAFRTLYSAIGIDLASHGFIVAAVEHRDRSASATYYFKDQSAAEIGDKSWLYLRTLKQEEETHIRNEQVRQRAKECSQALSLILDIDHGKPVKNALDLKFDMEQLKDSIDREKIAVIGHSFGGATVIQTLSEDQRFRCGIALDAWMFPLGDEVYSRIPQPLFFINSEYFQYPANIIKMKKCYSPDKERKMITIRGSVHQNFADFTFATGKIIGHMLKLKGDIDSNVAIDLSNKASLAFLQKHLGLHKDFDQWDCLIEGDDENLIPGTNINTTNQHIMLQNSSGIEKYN
# CTSL1 counter – cathepsin L1 inhibition, PFM18AAP counter-screen; 0.49% of 300,000 active; recombinant F. hepatica cathepsin L1, Z-Leu-Arg-MCA fluorescence; inhibition, % at 5.96 µM;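 active = inhibition above the mean of all tested compounds plus 3 SD, set per screening campaign, cut at about 17% in these data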;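 also: 0% = plate median of test compound wells and 100% = 1 µM Z-Phe-Ala-diazomethylketone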
# PAFAH1B3 inh – inhibitors of human PAFAH1B3. recombinant PAFAH1B3, FP-rhodamine probe, fluorescence polarization. inhibition, % at 3.39 µM. 0.28% of 340,000 active. AID 492972;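 active = inhibition above the screen-wide average of all tested compounds plus 3 SD, cut at about 25% in these data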;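 also: 0% = enzyme with DMSO only and 100% = wells lacking PAFAH1B3 protein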
# PAFAH1B2 inh – PAFAH1B2 (human) inhibition; P68402; recombinant PAFAH1B2, FP-rhodamine activity probe, fluorescence polarization; inhibition, % at 3.39 µM; 1.2% of 340,000 active;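 active = inhibition above the mean of all tested compounds plus 3 SD, cut at about 24% in these data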;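 also: 0% = enzyme with DMSO and 100% = wells lacking PAFAH1B2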
# PP5 primary – blocks human protein phosphatase 5 activity; P53041; purified PP5c, OMFP substrate fluorescence; inhibition, % at 6.7 µM; 0.18% of 320,000 active; AID 1987;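 active = inhibition above the campaign's mean inhibition across all tested compounds plus 3 SD, cut at about 9.5% in these data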;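 also: 0% = DMSO only and 100% = 100 µM cantharidin control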
# Numbers without * were called inactive; nt = no result given; ! = not confirmed by another sample. A selection: hits, their analogues and other compounds. The true share with any hit is near 3%.
SMILES,PAFAH2 FP inh,pPAFAH inh,CTSL1 counter,PAFAH1B3 inh,PAFAH1B2 inh,PP5 primary
Cc1ccc2c(c1)c1c3n2CCN(C(=O)CCl)C3CCC1 (configuration not stated),12,1,39*,7,8,3
CCCCN1C(=O)C(=O)N(CC(=O)Nc2sc(CC)cc2C(=O)OCC)C1=O,-2,33*,-2,3,6,0
COc1cc(C[C@@H](C)[C@@H](C)Cc2ccc(O)c(OC)c2)ccc1O,8,1,nt,2,27*,nt
Cc1ccc(N2CCN(C(=O)CN3C(=O)c4ccccc4C3=O)CC2)cc1,-2,1,21*,-2,1,3
CCCCC1SC(N)=NC1=O (configuration not stated),-7,nt,nt,5,4,nt
CCC1CN(C(=O)NCc2ccccc2)c2cc(C)ccc2O1 (configuration not stated),71*,nt,nt,50*,36*,nt
COc1ccc(OC)c2sc(N(CCCN(C)C)C(=O)CCS(=O)(=O)c3ccccc3)nc12,12,-2,37*,0,-4,0
COc1ccc(NC(=O)Cc2cccc(F)c2)cc1S(=O)(=O)Nc1ccccc1Cl,2,30*,1,5,6,3
FC(F)(F)c1ccccc1/C=N/n1c(COc2ccccc2)n[nH]c1=S,5,8,1,10,5,5
CCOc1ccccc1OCCC(=O)NNC(=O)Cn1nc(C)cc1C,-4,2,-3,7,5,-2
N#Cc1c(NC(=O)Cn2cnc3ccccc3c2=O)oc(-c2ccccc2)c1-c1ccccc1,2,16,0,6,29*,1
COc1ccc(Nc2nc3ccccc3nc2NS(=O)(=O)c2cccs2)cc1,7,27*,6,6,3,1
Nc1nn2c(-c3ccccc3)cc(=O)[nH]c2c1N=Nc1ccc(O)cc1,29,27*,3,16,14,3
O=S(=O)(NCCC1=CCCCC1)c1cccc(S(=O)(=O)N2CCOCC2)c1,-3,30*,1,3,10,2
Cc1ccc(/C=C/C2=Cc3c(sc(NC(=O)CSc4n[nH]c(N)n4)c3C#N)C(C)(C)C2)o1,nt,58*,12,nt,nt,-8
S=c1[nH]nc(CSCCOc2ccc(Cl)cc2Cl)o1,4,8,-1,4,34*,-4
CC(=O)N1CCN(C(=O)c2ccc(S(=O)(=O)Nc3ccccc3C)cc2)CC1,-2,17,2,1,2,0
O=c1[nH]c(NCCO)nc2c1C1(CCCC1)Cc1ccccc1-2,-9,1,-1,10,34*,1
Cn1c(=O)c2c(nc(NC3CCCCC3)n2CC(=O)C23CC4CC(CC(C4)C2)C3)n(C)c1=O,7,2,-1,-6,25*,7
Cc1cnc(CN(C)C(=O)c2ccc3oc(Cc4ccccc4)nc3c2)[nH]1,4,-3,-4,6,4,0
O=C(COC(=O)C12CC3CC(CC(Cl)(C3)C1)C2)Nc1ccccc1,60*,5,nt,8,35*,nt
COc1ccc(/C=C/C(=O)OCC(=O)Nc2cc(C(N)=O)cc(C(N)=O)c2)cc1,-4,-1,-4,6,-4,5
COc1ccc(S(=O)(=O)Nc2ccc(N3CCOCC3)cc2)cc1,7,7,-1,4,-2,0
CN1CCN(C(=O)CSc2ccc(Cl)cc2)CC1,-3,1,1,1,12,-1
COCCn1c(N)c(S(=O)(=O)c2cccs2)c2nc3ccccc3nc21,11,-5,3,48*,25*,6
SMILES,PAFAH2 FP inh,pPAFAH inh,CTSL1 counter,PAFAH1B3 inh,PAFAH1B2 inh,PP5 primary
COc1cc(C(=O)NCC2CCCO2)ccc1OCc1ccc(Cl)cc1 (configuration not stated),4,5,nt,5,9,-1
COCCn1c(SCC(=O)NC(C)c2ccc(F)cc2)nc2ccccc21 (configuration not stated),1,5,-2,7,-2,3
COc1cc(C(=O)OCn2nnc3ccccc3c2=O)cc(OC)c1OC,-11,-6,3,1,5,2
OCCN1CCN(c2nc(-c3ccccc3O)nc3ccccc23)CC1,-2,6,2,0,0,2
O=C(Cc1cc(=O)[nH][nH]1)N/N=C/C(Cl)=C/c1ccccc1,-3,26*!,2,0,8,0
CC12CC3CC(C)(C1)CC(C(=O)Nc1nncs1)(C3)C2,-8,3,2,-1,28*,-1
Cc1ccc(NC(=O)/C(Cl)=C/c2ccccc2)cc1C,-1,-8,3,-3,1,-2
O=C(COC(=O)CCC1CCCC1)Nc1ccccc1OC(F)F,5,29*,-7,2,3,1
COc1ccc(N(CC(=O)NCc2ccccc2OC)S(=O)(=O)c2ccc(C)cc2)cc1Cl,0,2,1,-6,5,3
N#Cc1c(Nc2ccccc2)[n+]([O-])c2ccc(Cl)cc2[n+]1[O-],0,nt,nt,12,8,nt
CCN(CC)C(=O)CSc1nc(-c2cccs2)cc(-c2cccs2)c1C#N,-10,3,1,3,2,0
O=[N+]([O-])c1ccc(/C=N/Nc2ccnc3cc(Cl)ccc23)o1,-2,28*,1,4,1,1
CC1CCC(NC(=O)c2cccc(S(=O)(=O)N3CCN(c4ccccc4)CC3)c2)CC1 (configuration not stated),6,2,3,9,3,0
O=C(CC(c1ccc(F)cc1)c1ccco1)N1CCCC1 (configuration not stated),0,5,36*,-6,8,4
O=C(c1cccc(S(=O)(=O)N2CCCC2)c1)N1CCN(Cc2ccccc2)CC1,-10,3,nt,-3,-3,4
COc1ccc(N(C(=O)c2ccco2)C(C(=O)NC2CCCCC2)c2cccs2)cc1OC (configuration not stated),1,1,0,2,6,2
COc1cc(CN2CCNC(=O)C2CC(=O)NC2CCC2)cc(OC)c1 (configuration not stated),0,4,2,-1,4,0
COc1ccccc1CN(C)C(=O)c1ccc(S(=O)(=O)Nc2c(C)n(C)n(-c3ccccc3)c2=O)cc1,4,3,nt,2,5,nt
N=C1/C(=C\c2coc3ccc(O)cc3c2=O)C(=O)N=C2SC=CN12,-6,26*,2,-2,-2,-4
Cc1ccc(C)c(NC(=O)COC(=O)CNC(=O)C2CCCCC2)c1,3,2,nt,-1,6,3
O=C1CC(NCCC2=CCCCC2)C(=O)N1c1cccc(Cl)c1Cl (configuration not stated),nt,-2,18*,nt,nt,2
Cc1ccc(CN(C)C(=O)CSc2nnc3n2CCCCC3)c(C)c1,-1,-2,nt,8,2,-2
Cc1ccc(S(=O)(=O)NCC2CCC(C(=O)NCc3cccnc3)CC2)cc1 (configuration not stated),-1,4,-3,6,2,0
COCCNC(=O)CSc1cc(-c2ccccc2)c2ccc(OC)cc2n1,1,30*,2,6,1,3
